Screens from PubChem.
FLuc counter = firefly luciferase modulation, counter-screen for miR-21 project. Potency, µM (highest dose often 57.5 µM), without a hit: at the highest dose activity change, negative = inhibition, actives largely listed as inhibitors. purified FLuc, Km substrates, luminescence inhibition. actives 6.9% (n = 360,000);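 also: plate controls were vehicle for no effect and reference inhibitor for full effect; nearly all actives have a fitted effect of over 55% in size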
Target sequence (P08659 whole entry, looked up): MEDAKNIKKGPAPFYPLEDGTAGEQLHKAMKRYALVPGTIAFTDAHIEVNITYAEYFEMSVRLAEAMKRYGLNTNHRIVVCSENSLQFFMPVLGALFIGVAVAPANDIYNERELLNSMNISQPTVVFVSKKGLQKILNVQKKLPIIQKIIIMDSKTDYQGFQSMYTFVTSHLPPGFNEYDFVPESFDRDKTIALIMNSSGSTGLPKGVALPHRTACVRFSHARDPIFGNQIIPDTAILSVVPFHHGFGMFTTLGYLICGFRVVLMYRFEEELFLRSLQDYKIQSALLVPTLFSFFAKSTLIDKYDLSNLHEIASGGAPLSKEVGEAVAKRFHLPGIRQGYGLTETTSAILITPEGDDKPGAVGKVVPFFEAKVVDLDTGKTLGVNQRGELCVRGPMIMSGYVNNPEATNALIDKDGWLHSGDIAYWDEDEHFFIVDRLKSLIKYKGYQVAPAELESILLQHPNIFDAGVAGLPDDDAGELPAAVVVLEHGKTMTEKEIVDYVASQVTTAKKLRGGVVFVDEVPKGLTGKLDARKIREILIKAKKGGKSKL
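Purified P. pyralis luciferase (10nM final) with 10uM D-luciferin and 10uM ATP (Km levels) in 50mM Tris acetate pH 7.5, 10mM Mg acetate, 0.01% Tween-20, 0.05% BSA; qHTS 6-point titration, ~60 µM downward; luminescence read.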
SMN2 splice up = enhancers of SMN2 splice variant expression; HEK293 SMN2-luciferase splicing reporter, luminescence, 30-36 h; Potency, µM (titrated, usually from 46.1 µM), for inactives: at the highest dose activity change, positive = activation, most hits filed as activators; actives 2.8% (n = 210,000); also: % of control where 0% means no effect; nearly all actives have a fitted effect of over 55% in size
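HEK293 cells carry an SMN2 minigene-luciferase reporter in which exon 7 inclusion puts luciferase in frame. Cells were seeded at 2000 cells/well, attached for 10-12 hours, then exposed to compounds for 30-36 hours at 37C before ONE-Glo luminescence.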
Rab9 prom act = activators of Rab9 promoter; Huh7 Rab9 promoter-luciferase reporter, luminescence, 24 h; Potency, µM (series often up to 9.22 µM), inactives show top-dose activation, negative = inhibition, usual class: activators; actives 2.8% (n = 320,000); also: % of control where 0% means no effect; nearly all actives have a fitted effect of over 60% in size
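Rab9 promoter-driven luciferase in stably transfected Huh7 cells; 1500 cells/well rested 2 h, exposed to compound in DMSO for 24 h at 37 °C, 5% CO2. Luminescence read 10 min after adding luciferase reagent at ambient temperature.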
NPC1 prom act = NPC1 promoter activation. AID 485313. Potency, µM (doses to about 9.22 µM), for the others: at the highest dose activation, most hits filed as activators. actives 2.4% (n = 320,000). Huh7 NPC1 promoter luciferase reporter, 24 h; also: % of control where 0% means no effect; nearly all actives have a fitted effect of over 60% in size
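Quantitative HTS used a cell-based reporter: Huh7 cells stably bearing the NPC1 promoter upstream of luciferase were treated with compounds for 24 h, and promoter activation was read as luminescence.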
ELG1 genotoxic = induces genotoxicity in HEK293T cells with luciferase-tagged ELG1; HEK293T ELG1-luciferase reporter, luminescence, 16 h; Potency, µM (doses to about 46 µM), without a hit: at the top dose activity change, positive = activation, usual class: activators; AID 504466; actives 1.3% (n = 330,000); also: % of control where 0% means no effect; nearly all actives have a fitted effect of over 60% in size
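Step 1: seed 2,000 HEK293T ELG1-luciferase cells per well. Step 2: add compound or DMSO, incubate 16 hr at 37 °C. Step 3: ONE-Glo, 30 min at room temperature, read luminescence.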
* marks the source's active call; other numbers are inactive results; [ ] = remark or other dose. Hits are enriched below; roughly 7.4% of the tested compounds scored in any of these assays. Calls follow the shape of the dose curve; as a rule, active = well fitted curve in the direction sought with a large enough effect; inconclusive = small, poorly fitted or top-dose-only effect, or another doubt; inactive = no such curve, though single readings can be large; an effect the other way counts as inactive or inconclusive. Potency is read from the fitted curve at half-maximal effect.

For CCc1ccccc1NC(=O)COC(=O)c1cn(CC)c2nc(C)ccc2c1=O the results were FLuc counter -9% and SMN2 splice up 3%.
Clc1cc(Cl)c2nc(N3CCCCC3)sc2c1 was read as FLuc counter 8.5µM*, SMN2 splice up inconclusive, Rab9 prom act 4µM*, NPC1 prom act 2.8µM* and ELG1 genotoxic inconclusive.
For COc1cccc(OCc2cc(/C=N/Nc3ccc(C(=O)O)cc3)ccc2OC)c1 the results were FLuc counter 6.7µM*, Rab9 prom act inconclusive, NPC1 prom act 18% and ELG1 genotoxic 4.6µM*.
For Cc1ccccc1C(=O)N/N=C/c1ccccn1 the results were FLuc counter 8.5µM*, SMN2 splice up 11µM*, Rab9 prom act 4µM*, NPC1 prom act 3.2µM* and ELG1 genotoxic 26µM*.
Screening CCOc1ccc2nc(N3CCC(C(=O)N4CCN(C(=O)c5ccco5)CC4)CC3)sc2c1 returned FLuc counter 13µM*, SMN2 splice up -46%, Rab9 prom act 20%, NPC1 prom act 7% and ELG1 genotoxic 1%.
O=C(CSc1nnc2ccccn12)N1CCc2ccccc2C1 was read as FLuc counter inconclusive, SMN2 splice up 26%, Rab9 prom act 27%, NPC1 prom act inconclusive and ELG1 genotoxic inconclusive.
CCOC(=O)c1ccccc1NC(=O)Cn1ncc2c([nH]c3ccccc32)c1=O was read as FLuc counter 4%.
CC(C)CC(C(=O)NCCc1ccccc1)N1Cc2ccccc2C1=O (stereo not drawn) was read as FLuc counter -3%.
Cn1c2ccccc2c2cnn(CC(=O)Nc3ccccc3C(F)(F)F)c(=O)c21 was read as FLuc counter -8% and SMN2 splice up 5%.
For O=C(Nc1ccc(F)cc1)c1ccccc1F the results were FLuc counter 21µM* and SMN2 splice up 7%.
Screening O=C(N/N=C/C=C/c1ccccc1)c1ccccn1 returned FLuc counter 17µM*, Rab9 prom act 3.5µM*, NPC1 prom act inconclusive and ELG1 genotoxic inconclusive.
For O=C(c1cc(-c2ccc(Cl)cc2)on1)N1CCCCCC1 the results were FLuc counter 1.9µM*, Rab9 prom act 1.1µM*, NPC1 prom act 0.79µM* and ELG1 genotoxic 4.6µM*.
Screening Cc1cc(OCc2nc3ccccc3s2)ccc1N returned FLuc counter 1.5µM*, Rab9 prom act 0.56µM*, NPC1 prom act 1µM* and ELG1 genotoxic 2.9µM*.
Cc1ccccc1Nc1nnc(SCC(=O)Nc2ccccc2[N+](=O)[O-])s1 was read as FLuc counter -14%, SMN2 splice up -3%, Rab9 prom act 18%, NPC1 prom act -1% and ELG1 genotoxic -1%.
`COc1cccc(Cn2c(=O)c(C)nc3cnc(OCc4ccccc4)nc32)c1` gave SMN2 splice up -16%.
Screening COc1ccccc1CNC(=O)c1csc2c1CCCC2 returned FLuc counter -19%, SMN2 splice up 12%, Rab9 prom act -4%, NPC1 prom act -1% and ELG1 genotoxic 2%.
`O=C(O)[C@@H]1CCCN1Cc1ccc2c(c1)OCO2` gave SMN2 splice up -15%[9.22 µM].
Nc1ccccc1C(=O)Nc1ccc(Cl)cc1Cl was read as FLuc counter 11µM*, Rab9 prom act 2.5µM*, NPC1 prom act inconclusive and ELG1 genotoxic inconclusive.
Screening CCOc1cccc2cc(C(=O)NCc3ccc(F)cc3)c(=N)oc12 returned FLuc counter 15µM*, Rab9 prom act -2%, NPC1 prom act -3% and ELG1 genotoxic inconclusive.
N/C(=N\OC(=O)CCCOc1ccccc1)c1ccncc1 was read as FLuc counter -2%, SMN2 splice up 10%, Rab9 prom act -4%, NPC1 prom act 0% and ELG1 genotoxic 1%.
Screening CCc1ccc(C(=O)N/N=C(\C)c2ccncc2)s1 returned FLuc counter 17µM*, Rab9 prom act 3.2µM*, NPC1 prom act 3.5µM* and ELG1 genotoxic inconclusive.
Screening O=C(Nc1ccccc1)c1cc2ccccc2o1 returned FLuc counter 1.2µM*, SMN2 splice up 13µM*, Rab9 prom act 1.6µM*, NPC1 prom act 2.8µM* and ELG1 genotoxic inconclusive.
`COc1ccc(-c2noc(-c3ccc(N4CCCC4)c([N+](=O)[O-])c3)n2)cc1OC` gave FLuc counter -17%.
Screening CC1CCN(S(=O)(=O)c2cc(C(=O)NCc3ccc(F)cc3)n(C)c2)CC1 returned FLuc counter -4%.
`Cc1ccc2nc(SCC3CCCCO3)[nH]c2c1` (stereo not drawn) gave FLuc counter 1.2µM*, Rab9 prom act 0.11µM*, NPC1 prom act 0.4µM* and ELG1 genotoxic inconclusive.
CCOc1ccc(C(=O)Nc2ccc3c(c2)OCCO3)cc1[N+](=O)[O-] was read as FLuc counter inconclusive, SMN2 splice up -28%, Rab9 prom act 21%, NPC1 prom act 0% and ELG1 genotoxic -13%.
`Cc1ccc(CN2C(=O)c3ccccc3CC2(C)C(=O)NC2CCCCC2)cc1` (stereo not drawn) gave FLuc counter -10% and SMN2 splice up -2%.
`CN(C)C(=O)c1ccc2c(c1[N+](=O)[O-])C(=O)c1ccccc1C2=O` gave FLuc counter 4%, SMN2 splice up 11µM*, Rab9 prom act inconclusive, NPC1 prom act inconclusive and ELG1 genotoxic 8%.
CC(=O)c1c(C)[nH]c(C2=NNC(=NCc3ccccc3)SC2)c1C was read as FLuc counter -10%, SMN2 splice up -19%, Rab9 prom act -7%, NPC1 prom act 3% and ELG1 genotoxic inconclusive.
For O=C(OCc1nc2ccc(Cl)cc2n1CCO)c1ccccc1 the results were FLuc counter 1%, SMN2 splice up 2%, Rab9 prom act 3%, NPC1 prom act 1% and ELG1 genotoxic 2%.
CN(C)c1ccc(N=C/C=C2/N(C)c3ccccc3C2(C)C)cc1 was read as FLuc counter 15µM*, SMN2 splice up -6%, Rab9 prom act 20%, NPC1 prom act 12% and ELG1 genotoxic 4%.
Screening Cc1ccc(NC(=O)c2ccc3ccccc3n2)cc1S(=O)(=O)N(C)C returned FLuc counter 4.3µM*, SMN2 splice up 22µM*, Rab9 prom act 2.8µM*, NPC1 prom act inconclusive and ELG1 genotoxic inconclusive.
Cc1cc(C(=O)COC(=O)Cc2n[nH]c(=O)c3ccccc23)c(C)n1CC(F)(F)F was read as FLuc counter 2%, Rab9 prom act -1%, NPC1 prom act 2% and ELG1 genotoxic 0%.
